For 30 molecules, Potency and outcome results are on record in PubChem BioAssay (Tox21).

Where “and” joins values, the source holds several entries; their conditions need not be identical. Equal values may be shown once. Inconclusive results are not listed. Some structures have more than one record in an assay (separate samples or runs), and their calls can disagree. Calls of active or inactive are those of the source. Unless noted, calls follow the shape of the dose curve; as a rule, active = well fitted curve in the direction sought with a large enough effect in the repeat runs; inconclusive = weak or mixed curves; inactive = no such curve, though single readings can be large; an effect the other way counts as inactive or inconclusive.

Experiment [1] is described as follows: qHTS assay to identify small molecule antagonists of the vitamin D receptor (VDR) signaling pathway - cell viability counter screen (AID 743225). Also: nearly all actives have a fitted effect of over 50% in size. Also: potency is read from the fitted curve at half-maximal effect. In short, it runs like this: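 Cytotoxicity toward the VDR-bla HEK 293T line was scored by ATP-based CellTiter-Glo luminescence, read in the wells already used for the beta-lactamase readout after 16 h compound treatment under 3 nM 1-alpha,25-dihydroxyvitamin D3 stimulation.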
A general note: In qHTS, concentration-response curves come from the screen itself.

Experiment [2] is described as follows: qHTS assay to identify small molecule agonists of the endoplasmic reticulum stress response signaling pathway (AID 1159516; active = well fitted activation curve with a large enough effect in the signal ratio in the repeat runs, not every such curve was filed as active; the % refers to the signal ratio; also: potency is read from the fitted curve at half-maximal effect; as to activation: % is scaled to controls: 0 for no effect and ±100 for the full control effect). In short, it runs like this:
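Ratiometric FRET readout (405 nm excitation; 460 and 530 nm emission) of a beta-lactamase gene driven by the ER stress response element, after 2 hr substrate loading. HeLa ESRE-bla cells were seeded overnight and treated with compounds for only 5 hr at 37 C.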

Experiment [3] in a line: qHTS assay to identify small molecule antagonists of the retinoid-related orphan receptor gamma (ROR-gamma) signaling pathway - cell viability counter screen (AID 1159520). Also: nearly all actives have a fitted effect of over 50% in size. Also: potency is read from the fitted curve at half-maximal effect. Put shortly: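 Tet-on ROR gamma CHO cells (1,000/well) were plated 4 hr, given compounds in DMSO for 2 hr at 37 C, then induced with 1 uM final doxycycline for 16 hr. Viability was read as ATP by CellTiter-Glo luminescence after 30 min.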

In experiment [4] the target is Nuclear receptor ROR-gamma (Homo sapiens) (UniProt P51449). The experiment in a line: qHTS assay to identify small molecule antagonists of the retinoid-related orphan receptor gamma (ROR-gamma) signaling pathway (AID 1159521; also: nearly all actives have a fitted effect of over 50% in size; also: potency is read from the fitted curve at half-maximal effect). Put shortly:
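Readout: ONE-Glo luciferase luminescence, 30 min at room temperature. System: Tet-on RORγ CHO, RORE-LUC. Sequence: compound 2 h, doxycycline 1 uM final, 16 h at 37 C.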

Experiment [5] in a line: qHTS assay to identify small molecule agonists of the AP-1 signaling pathway - cell viability counter screen (AID 1159525; calls by dose curve; also: nearly all actives have a fitted effect of over 55% in size; also: potency is read from the fitted curve at half-maximal effect). In short, it runs like this:
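Each titration point was normalised to DMSO and tetra n-octyl ammonium bromide controls. The read was Cell Titer Glo luminescence after 30 min at RT, following 5 h compound exposure of ME-180 AP-1-bla cells at 37 °C.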

The nature of experiment [6]: qHTS assay to identify small molecule agonists of the AP-1 signaling pathway (AID 1159526; calls by dose curve; also: potency is read from the fitted curve at half-maximal effect; as to activation: % is scaled to controls: 0 for no effect and ±100 for the full control effect).
Experiment [7] addresses Retinoic acid receptor RXR-alpha (Homo sapiens) (UniProt P19793). The experiment in a line: qHTS assay to identify small molecule agonists of the RXR signaling pathway (AID 1159527; calls by dose curve; also: % is scaled to controls: 0 for no effect and ±100 for the full control effect; nearly all actives have a fitted effect of over 35% in size). In short, it runs like this: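 Reporter activation is measured as beta-lactamase activity via FRET substrate cleavage (emission 460/530 nm) in HEK 293T cells expressing an RXR-alpha-driven bla construct, following 16 hr compound exposure at 37 C.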

A short description of experiment [8]: qHTS assay to identify small molecule agonists of the RXR signaling pathway - cell viability counter screen (AID 1159529). Also: nearly all actives have a fitted effect of over 50% in size. Also: potency is read from the fitted curve at half-maximal effect. Put shortly:
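Tox21 10K compounds were tested for cytotoxicity against GeneBLAzer RXR-alpha HEK 293T cells grown in 2% charcoal-stripped FBS. Exposure lasted 16 hr at 37 C, 5% CO2; viability read by CellTiter-Glo luminescence.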

Experiment [9] is described as follows: qHTS assay to identify small molecule agonists of the endoplasmic reticulum stress response signaling pathway - cell viability counter screen (AID 1159517; calls by dose curve; also: nearly all actives have a fitted effect of over 50% in size; also: potency is read from the fitted curve at half-maximal effect). Put shortly: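 Cytotoxicity of test compounds toward ESRE-bla HeLa cells was assessed after 5 hr exposure. The luminescent CellTiter-Glo signal was measured 30 min after reagent addition.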

Retinoic acid receptor RXR-alpha (Homo sapiens), sequence (P19793 whole entry, looked up): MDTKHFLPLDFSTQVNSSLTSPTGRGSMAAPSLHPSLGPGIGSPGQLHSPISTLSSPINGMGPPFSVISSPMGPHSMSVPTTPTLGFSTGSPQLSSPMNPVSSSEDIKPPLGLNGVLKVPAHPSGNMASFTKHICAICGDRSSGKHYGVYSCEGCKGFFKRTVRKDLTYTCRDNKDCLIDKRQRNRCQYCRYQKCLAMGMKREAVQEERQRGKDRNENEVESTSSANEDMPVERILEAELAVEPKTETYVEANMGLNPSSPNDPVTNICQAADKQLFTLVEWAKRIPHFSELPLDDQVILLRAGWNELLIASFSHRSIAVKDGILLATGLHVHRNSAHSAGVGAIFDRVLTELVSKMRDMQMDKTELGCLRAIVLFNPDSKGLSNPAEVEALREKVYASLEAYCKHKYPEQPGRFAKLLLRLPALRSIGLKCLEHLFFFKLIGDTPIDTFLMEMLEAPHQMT

Turning to `CC(=O)Nc1ccc2c(c1)Cc1ccccc1-2`, the Potency entry in experiment [1], in [2], in experiment [3], in experiment [4], in [5] and in [6] was “inactive” throughout. In addition, the Potency result in [8] is “inactive”. Further, in [7], the result was inactive.

Turning to `C[C@]12Cc3nonc3C[C@@H]1CC[C@@H]1[C@@H]2CC[C@@]2(C)[C@H]1CC[C@]2(C)O`, the Potency result in experiment [1] and in experiment [2] was “inactive” throughout. For the same molecule, the Potency was 7.5 µM (active) in experiment [4] and 21.3 µM (active) in [8].

For `CC(=O)[O-].CC(=O)[O-].O.O.[Cd+2]`, the Potency in experiment [1] is 15.3 µM (active); in experiment [2] it was 0.216 µM (active); in experiment [8], 13.6 µM (active). For the same molecule, the Potency entry in [3] is “inactive”.

Turning to `CC(C)(C)OO`, the Potency result in experiment [1], in experiment [2], in experiment [3], in experiment [4], in [6] and in experiment [8] was “inactive” in each case. In addition, the result in [7] was inactive.

Regarding `CC1(C)CC/C(=C/c2ccc(Cl)cc2)C1(O)Cn1cncn1` (stereo unspecified), the Potency entry in experiment [2], in experiment [3], in experiment [5] and in experiment [8] was “inactive” each time. Further, the Potency in [4] is 24.2 µM (active).

For the molecule `Cc1cc(C)cc(OP(=O)(Oc2cc(C)cc(C)c2)Oc2cc(C)cc(C)c2)c1`, the Potency entry in experiment [1], in experiment [2], in experiment [3], in experiment [4], in experiment [5] and in [6] was “inactive” each time. In addition, the Potency result in experiment [8] was “inactive”.

In the case of `O=c1[nH]c2ccccc2n1C1CCN(CCCC(c2ccc(F)cc2)c2ccc(F)cc2)CC1`, the Potency in experiment [1] was 24.5 µM (active); in experiment [3], 24.3 µM (active) and 29.8 µM (active); in [4], 19.3 µM (active) and 23.7 µM (active); in experiment [5], 19.5 µM (active); in [8], 21.9 µM (active) and 23.9 µM (active). Also, the Potency result in [2] is “inactive”.

For the molecule `ClC1=C(Cl)[C@]2(Cl)[C@H]3[C@H]([C@H]4C=C[C@H]3C4)[C@@]1(Cl)C2(Cl)Cl`, the Potency result in [1], in experiment [2], in experiment [5], in experiment [6] and in experiment [8] was “inactive” in each case.

On to `Cc1cc(C(F)(C(F)(F)F)C(F)(F)F)ccc1NC(=O)c1cccc(I)c1C(=O)NC(C)(C)CS(C)(=O)=O`, for which the Potency result in [1], in experiment [2], in [3] and in experiment [5] was “inactive” each time. Moreover, the molecule was called inactive in experiment [7].

Turning to `C1CCC2CCCCC2C1` (stereo unspecified), the Potency result in experiment [1], in [2], in experiment [3], in experiment [4], in experiment [6] and in [8] was “inactive” each time. Besides, the outcome in [7] was inactive.

For the molecule `CS(=O)(=O)c1ccc(C(=O)C2C(=O)CCCC2=O)c([N+](=O)[O-])c1`, the Potency entry in experiment [2], in [3], in [5] and in [8] was “inactive” in each case.

`CN(C)CCc1c[nH]c2ccc(O)cc12`: the Potency entry in [1], in experiment [2], in experiment [3], in experiment [4], in experiment [5] and in experiment [6] was “inactive” each time.

In the case of `CC(=O)/C=C/c1ccc2c(c1)OCO2`, the Potency entry in [1], in experiment [9], in experiment [3], in [4], in experiment [6] and in experiment [8] was “inactive” each time.

Consider `O=C1NCN(c2ccccc2)C12CCN(CC1COc3ccccc3O1)CC2` (stereo unspecified), for which the Potency entry in [1], in experiment [2], in [3], in experiment [4], in experiment [5] and in [6] was “inactive” throughout. Besides, the Potency in experiment [8] is 6.74 µM (active).

Take `Cc1cc(SCc2sc(-c3ccc(C(F)(F)F)c(F)c3)nc2C)ccc1OCC(=O)O`: the Potency in [1] was 21.9 µM (active); in experiment [8], 19.5 µM (active). For the same molecule, the Potency entry in experiment [2], in experiment [3], in [4] and in experiment [5] was “inactive” in each case.

In the case of `Clc1ccc(CO/N=C(\Cn2ccnc2)c2ccc(Cl)cc2Cl)c(Cl)c1`, the Potency in experiment [9] was 23.9 µM (active); in experiment [3], 26.6 µM (active); in [4], 26.6 µM (active).

On to `COc1cccc(C(=O)CCN[C@@H](C)[C@H](O)c2ccccc2)c1`, for which the Potency result in experiment [1], in experiment [2], in experiment [3] and in experiment [5] was “inactive” throughout.

`O=C(O)c1cc[c]([Hg][Cl])cc1`: the Potency in experiment [1] was 21.9 µM (active); in experiment [3], 24.3 µM (active); in [4] it was 4.86 µM (active); in [8], 43.6 µM (active). Moreover, in experiment [2], the Potency result is “inactive”.

For `ClC1=C(Cl)C2(Cl)C3C(Cl)C=CC3C1(Cl)C2(Cl)Cl` (stereo unspecified), the Potency result in experiment [1] is “inactive”. Moreover, the Potency in [9] was 55.2 µM (active); in experiment [3], 68.9 µM (active); in experiment [4], 61.4 µM (active) and inactive; in [5] it was 43.8 µM (active); in experiment [8] it was 34.7 µM (active).

As for `CCCCCCCCCCCCCCCC[n+]1ccccc1`, the Potency was 24.2 µM (active) [middle of 4 runs] in experiment [1]; 34.7 µM (active) and 34.2 µM (active) and 12 µM (active) in [9]; 54.5 µM (active) [middle of 4 runs] in experiment [3]; 4.27 µM (active) [middle of 4 runs] in [4]; 32.3 µM (active) and 54.9 µM (active) and 43 µM (active) in [5]; 17.1 µM (active) [middle of 4 runs] in [8].

As for `CCCN(CCC)CCc1c[nH]c2ccccc12`, the Potency result in experiment [1], in experiment [2], in experiment [3], in [5] and in experiment [8] was “inactive” throughout. Besides, in experiment [6], the Potency is 43.1 µM (active).

For `COc1cc(N)c(Cl)cc1C(=O)NC1CN2CCC1CC2` (stereo unspecified), the Potency result in [1], in [9], in experiment [3], in experiment [4], in [5] and in experiment [6] was “inactive” throughout. Further, in experiment [8], the Potency result is “inactive”. Moreover, in [7], the molecule was classed as inactive.

On to `Clc1ccc(C(Cl)(Cl)Cl)c(Cl)c1`, for which the Potency result in [1], in [2], in experiment [3], in experiment [4], in experiment [5] and in [6] was “inactive” throughout. Besides, in experiment [7], the result was inactive. Further, the Potency in experiment [8] is 19.6 µM (active).

For the molecule `CCOCCOC(C)=O`, the Potency result in experiment [2], in experiment [3], in experiment [4], in [5], in experiment [6] and in experiment [8] was “inactive” in each case.

Take `CN(C)[C@@H]1C(=O)C(C(N)=O)=C(O)[C@@]2(O)C(=O)C3=C(O)c4c(O)ccc(Cl)c4[C@@](C)(O)[C@H]3C[C@@H]12`: the Potency entry in experiment [1], in experiment [9], in experiment [3], in experiment [5] and in experiment [8] was “inactive” in each case. Besides, the Potency in [4] was 49.6 µM (active).

Turning to `S=C(SSC(=S)N1CCCCC1)N1CCCCC1`, the Potency result in experiment [2] is “inactive”. Moreover, the Potency in experiment [3] was 0.188 µM (active); in experiment [4] it was 0.15 µM (active); in experiment [8], 0.12 µM (active).

With `ClC1=C(Cl)[C@]2(Cl)[C@@H]3[C@@H]4C[C@@H]([C@H]5O[C@@H]45)[C@@H]3[C@@]1(Cl)C2(Cl)Cl`, the Potency is 54.9 µM (active) in experiment [9], 61.1 µM (active) in [3], 19.3 µM (active) in experiment [4] and 43.6 µM (active) in [5].

On to `O=C(Cl)c1ccc(Cl)cc1`, for which the Potency result in experiment [3], in [4], in [5], in experiment [6] and in experiment [8] was “inactive” throughout. Also, the molecule was called inactive in experiment [7].

For the molecule `CC(=O)C(Cl)(Cl)Cl`, the Potency entry in experiment [9] and in [5] was “inactive” in each case. Further, in experiment [4], the Potency was 9.35 µM (active).

In the case of `CC(C)(C)c1cc([N+](=O)[O-])cc(C(C)(C)C)c1O`, the Potency in experiment [1] is 12.3 µM (active). Further, the Potency entry in [9] and in experiment [5] was “inactive” throughout. The call in experiment [7] was inactive.
